Assay [1] can be described thus: A CellTox Green Cytotoxicity Assay to monitor cytotoxicity in HEK293 cells - 32 hour (AID 1224881). Note: nearly all actives have a fitted effect of over 40% in size. Note: potency is the fitted concentration of half-maximal effect. In a few lines: (§1)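 Dead-cell fluorescence measured kinetically: asymmetric cyanine dye, HEK293, 600 cells/well, 5 h settle, 23 nL cpd/DMSO, 37 C, reads 0–40 h every 8 h.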
A short description of assay [2]: A CellTox Green Cytotoxicity Assay to monitor cytotoxicity in HepG2 cells - 0 hour (AID 1224882). Note: nearly all actives have a fitted effect of over 35% in size. In a few lines:
(§2)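 First, HepG2 cells (600/well) mixed with reagent were plated; second, after 5 h at 37 C they received compounds via pintool; third, fluorescence was measured at 0 h through 40 h at 8 h intervals.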

The nature of assay [3]: A CellTox Green Cytotoxicity Assay to monitor cytotoxicity in HepG2 cells - 32 hour (AID 1224883). Note: nearly all actives have a fitted effect of over 50% in size. Note: potency is the fitted concentration of half-maximal effect. The method in brief: as §2
Assay [4] can be described thus: A CellTox Green Cytotoxicity Assay to monitor cytotoxicity in HEK293 cells - 8 hour (AID 1224884). Note: nearly all actives have a fitted effect of over 35% in size. Note: potency is the fitted concentration of half-maximal effect. The method in brief: as §1
The nature of assay [5]: qHTS RealTime-Glo MT Cell Viability Assay in HepG2 cells - 16 hour (AID 1224885). Note: nearly all actives have a fitted effect of over 50% in size. The method in brief: (§3)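 Cell number in HepG2 cultures estimated from NanoLuc luminescence generated by metabolic reduction of a prosubstrate by living cells. The homogeneous, nonlytic format allowed repeated reads at 0, 8, 16, 24, 32 and 40 h of compound exposure.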
Assay [6] can be described thus: qHTS RealTime-Glo MT Cell Viability Assay in HEK293 cells - 24 hour (AID 1224886). Note: nearly all actives have a fitted effect of over 50% in size. Note: potency is the fitted concentration of half-maximal effect. In a few lines:
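Homogeneous bioluminescent viability format in HEK293 cells (600 cells/well). Following 5 h at 37 C/5% CO2, 23 nL compound was pintooled; the signal was measured repeatedly during 40 h incubation.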
A general note: In qHTS, concentration-response curves come from the screen itself.

A short description of assay [7]: qHTS RealTime-Glo MT Cell Viability Assay in HEK293 cells - 8 hour (AID 1224887). Note: top concentration of the series differs between compounds; nearly all actives have a fitted effect of over 50% in size. The method in brief: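 600 HEK293 cells per well, dispensed already mixed with RealTime-Glo MT reagents. Compound dosing came 5 h later. The same wells were read for luminescence at 0, 8, 16, 24, 32 and 40 h of exposure at 37 C.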
Assay [8] is described as follows: A CellTox Green Cytotoxicity Assay to monitor cytotoxicity in HEK293 cells - 16 hour (AID 1224888). Note: nearly all actives have a fitted effect of over 35% in size. The method in brief: as §1
Assay [9] can be described thus: qHTS RealTime-Glo MT Cell Viability Assay in HepG2 cells - 0 hour (AID 1224889). Note: nearly all actives have a fitted effect of over 50% in size. The method in brief: as §3
Assay [10] can be described thus: A CellTox Green Cytotoxicity Assay to monitor cytotoxicity in HepG2 cells - 8 hour (AID 1224890). Note: nearly all actives have a fitted effect of over 45% in size. In a few lines: as §2
Assay [11] is described as follows: qHTS assay to identify small molecule antagonists of the androgen receptor (AR) signaling pathway using the MDA cell line in the presence of 0.5 nM R1881 - cell viability counter screen (AID 1259242). Note: nearly all actives have a fitted effect of over 45% in size. The method in brief: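 qHTS format. MDA-kb2 (MMTV-luc, AR/GR responsive) + cpd + 0.5 nM R1881 final, 16 hr 37C/0% CO2 → CellTiter-Fluor 30 min → fluorescence intensity.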

Assay [12] concerns the target Estrogen receptor (Homo sapiens) (UniProt P03372). Put plainly: qHTS assay to identify small molecule antagonists of the estrogen receptor alpha (ER-alpha) signaling pathway using the BG1 cell line in the presence of 0.1 nM 17-beta-estradiol (AID 1259244). Note: nearly all actives have a fitted effect of over 50% in size. Note: potency is the fitted concentration of half-maximal effect. In a few lines: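 Reporter is a stably transfected luciferase under four estrogen responsive elements in VM7Luc4E2 cells expressing native full-length ER-alpha; inhibition of 0.1 nM (final) 17beta-estradiol-driven signal over 22 h is read by luminescence.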

Assay [13] in a line: qHTS assay to identify small molecule phospholipidosis (PLD) inducers (AID 1259344; active = well fitted curve in the direction sought with a large enough effect; an effect the other way counts as inactive or inconclusive). In a few lines: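 After 4 h attachment on collagen I, HepG2 cells were dosed with compound alongside LipidTOX Red, kept 24 h at 37 C, fixed, and imaged for lamellar phospholipid pits.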
Assay [14] in a line: qHTS assay to identify small molecule HDAC inhibitors (AID 1259364).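 Note: wild-type HCT-116 cells with endogenous class I/II HDAC activity; top concentration of the series differs between compounds; nearly all actives have a fitted effect of over 45% in size.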 The method in brief:
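Quantitative high-throughput format: overnight-seeded HCT-116 cells got compounds for 2 hr at 37C; HDAC-Glo I/II reagent added, 30 min RT, luminescence measured.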

Assay [15] is described as follows: qHTS assay to identify small molecule HDAC inhibitors - cell viability counter screen (AID 1259365). In a few lines: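 Luminescence from CellTiter-Glo, developed 30min at room temperature, reports viability of wild-type HCT-116 cells treated 2hr with compounds at 37 C and 5% CO2 after overnight plating.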
Assay [16] is described as follows: qHTS assay to identify small molecule agonists of the sonic hedgehog signaling (Shh) pathway - cell viability counter screen (AID 1259366). Note: nearly all actives have a fitted effect of over 50% in size. In a few lines:
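Cytotoxicity counter screen run in the same wells as the Shh reporter assay. NIH/3T3 cells carrying a Gli1 response element–driven luciferase were treated with DMSO-dissolved compounds for 24hr, and live-cell protease activity was measured with CellTiter-Fluor.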

Assay [17] can be described thus: qHTS assay to identify small molecule antagonists of the sonic hedgehog signaling (Shh) pathway - cell viability counter screen (AID 1259367). Note: nearly all actives have a fitted effect of over 55% in size. The method in brief: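 Conditioned medium drove Shh signaling in 3T3 Gli1-Luc cells exposed to compounds at 37C and 5% CO2. Viability was determined from CellTiter-Fluor fluorescence, with reagent incubated 1 hr after 23 hr of treatment.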

Assay [18] in a line: qHTS assay to identify small molecule agonists of the sonic hedgehog signaling (Shh) pathway (AID 1259368; calls by dose curve;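 note: NIH/3T3-derived 3T3Gli1-Luc cells carrying a stable Gli1-driven firefly luciferase reporter; series mostly up to about 92 µM; nearly all actives have a fitted effect of over 15% in size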). The method in brief: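 Quantitative high-throughput format using a Gli1-driven firefly luciferase reporter line derived from NIH/3T3 cells. After a 24 hr compound treatment at 37 C and 5% CO2, luminescence reported Gli1 response element activity.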
The nature of assay [19]: qHTS assay to identify small molecule antagonists of the estrogen receptor alpha (ER-alpha) signaling pathway using the BG1 cell line in the presence of 0.1 nM 17-beta-estradiol - cell viability counter screen (AID 1259241). Note: nearly all actives have a fitted effect of over 40% in size. In a few lines:
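VM7Luc4E2, 4,000 cells/well, phenol red-free medium + 10% charcoal-stripped FBS; 24 hr plating; cpd + 0.1 nM E2 final, 22 hr 37C/5% CO2; CellTiter-Fluor 30 min, fluorescence.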

Where “and” joins values, the source holds several entries; their conditions need not be identical. Equal values may be shown once. Records with an inconclusive call do not appear. A structure can be active in one record and inactive in another. Calls of active or inactive are those of the source. Unless noted, calls come from the whole dose curve; as a rule, active = well fitted curve in the direction sought with a large enough effect in the repeat runs; inconclusive = weak or mixed curves; inactive = no such curve, though single readings can be large; an effect the other way counts as inactive or inconclusive.

Our source for the Potency and outcome values is PubChem BioAssay (Tox21).

Estrogen receptor (Homo sapiens), sequence (P03372 whole entry, looked up): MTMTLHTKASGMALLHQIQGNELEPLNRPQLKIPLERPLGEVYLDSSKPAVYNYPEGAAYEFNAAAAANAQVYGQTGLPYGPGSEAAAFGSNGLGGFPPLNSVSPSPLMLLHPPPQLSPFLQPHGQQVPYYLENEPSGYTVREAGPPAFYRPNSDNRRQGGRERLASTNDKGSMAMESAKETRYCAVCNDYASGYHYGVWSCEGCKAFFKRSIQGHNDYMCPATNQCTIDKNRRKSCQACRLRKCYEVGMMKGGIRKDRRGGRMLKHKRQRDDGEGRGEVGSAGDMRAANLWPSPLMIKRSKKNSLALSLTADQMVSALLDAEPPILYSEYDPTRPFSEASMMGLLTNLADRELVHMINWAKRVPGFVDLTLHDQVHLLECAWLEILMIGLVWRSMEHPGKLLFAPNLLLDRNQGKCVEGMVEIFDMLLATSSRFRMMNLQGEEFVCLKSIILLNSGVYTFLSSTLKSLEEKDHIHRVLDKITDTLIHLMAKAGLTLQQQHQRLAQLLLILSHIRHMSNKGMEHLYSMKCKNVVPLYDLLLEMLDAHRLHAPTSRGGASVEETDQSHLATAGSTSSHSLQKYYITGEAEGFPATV

As for `O=c1[nH]cc(F)c(=O)[nH]1`, the Potency in assay [1] is 50.8 µM (active) and inactive; in assay [3] it was 45.3 µM (active) and inactive; in assay [12] it was 12.7 µM (active) and inactive. Also, the Potency entry in assay [2], in [4], in assay [5], in assay [6], in assay [7] and in [8] was “inactive” in each case. Besides, the Potency result in assay [9], in assay [10], in assay [11], in [13], in assay [14] and in assay [15] was “inactive” in each case. Further, the Potency entry in [16] and in [17] was “inactive” in each case. For the same compound, the compound was called inactive in assay [18].

Consider `Cc1cn([C@H]2C=C[C@@H](CO)O2)c(=O)[nH]c1=O`, for which the Potency entry in [1], in assay [2], in assay [3], in assay [4], in [5] and in assay [6] was “inactive” in each case. Moreover, the Potency result in [7], in assay [8], in assay [9], in assay [10], in assay [19] and in [11] was “inactive” each time. The Potency result in [13], in assay [14], in [15], in [16] and in assay [17] was “inactive” each time. Also, in assay [18], the compound was classed as inactive.

For the compound `CCCCCCCC(=O)OCC(COC(=O)CCCCCCC)OC(=O)CCCCCCC`, the Potency entry in assay [1], in assay [2], in [3], in assay [4], in assay [5] and in assay [6] was “inactive” each time. The Potency entry in [7], in assay [8], in assay [10], in assay [19], in [11] and in [12] was “inactive” in each case. The Potency result in assay [13], in assay [14], in assay [15], in [16] and in [17] was “inactive” throughout. For the same compound, the compound was classed as inactive in assay [18].

`COc1ccc(C(Cl)=C(c2ccc(OC)cc2)c2ccc(OC)cc2)cc1`: the Potency result in [1], in assay [2], in assay [3], in [5], in [6] and in assay [7] was “inactive” each time. For the same compound, the Potency entry in [8], in [10], in assay [19], in assay [11], in [13] and in [14] was “inactive” throughout. Besides, the Potency entry in assay [15], in [16] and in assay [17] was “inactive” throughout. Besides, the Potency result in [4] was “inactive and 43.6 µM (active)”; in assay [12], 2.72 µM (active) and 7.7 µM (active) and 2.11 µM (active). For the same compound, in assay [18], the result was inactive.

In the case of `CCN(CC)C(=O)c1cccc(C)c1`, the Potency result in assay [1], in assay [2], in assay [3], in [4], in assay [5] and in [6] was “inactive” throughout. For the same compound, the Potency result in [7], in [8], in [9], in assay [10], in assay [19] and in assay [11] was “inactive” each time. The Potency entry in [12], in assay [13], in assay [14], in [15], in assay [16] and in assay [17] was “inactive” each time. For the same compound, in [18], the result was inactive.

Regarding `CC(C)NCC(O)c1ccc(O)c(O)c1` (centres undefined), the Potency result in assay [1], in assay [2], in assay [3], in [4], in [5] and in assay [7] was “inactive” throughout. The Potency entry in assay [8], in assay [9], in assay [10], in [19], in assay [11] and in assay [13] was “inactive” each time. The Potency entry in assay [14], in [15], in assay [16] and in [17] was “inactive” throughout. Also, in [6], the Potency was 48.4 µM (active) and inactive. Further, the compound was classed as inactive in assay [18].
